Structures are written as SMILES. Screen size: about 7,900 compounds; about 400 (5.1%) showed an effect of 50% or more. The list comes from a sample in which strong results are over-represented; it also holds similar structures and randomly drawn compounds.

For this experiment, the target named is Parkinson's disease protein 7 (PARK7/DJ1) (human, UniProt Q99497). The experiment can be described thus: primary screen, percent inhibition; read as competition with a fluorescent probe by fluorescence polarization; higher = more effect of the substance. The settings on record: 100 µM. As for the experimental part: The screen was conducted using the conditions as described above in 1536-well plates (Corning 3724) with a reaction volume of 8 μL per well. The compound library containing 7887 covalent fragments was purchased at Enamine Ltd. and received as 100 mM DMSO stocks in 384 well LDV Echo plates (Labcyte LP-0200). Stock solutions of 0.26 μM PARK7 and 80 nM JYQ-107 were prepared. Using a Labcyte Echo550 acoustic dispenser, 8 nL of the DMSO stock solution of the library compounds was transferred from the source plates into the empty 1536-well screening plates to obtain a 100 μM final compound concentration. Next, PARK7 (6 μL, final concentration 0.2 μM) was dispensed using a Biotek MultiflowFX liquid dispenser and incubated for 2 h, followed by dispensing the probe JYQ-107 (2 μL, final concentration 20 nM). After 2 h incubation, the FP signal was recorded on a BMG Labtech PHERAstar plate reader (λex/em 480/520 nm). The relative loss of FP signal compared with reference controls was used to calculate the remaining enzyme activity.
Chain of Parkinson's disease protein 7 (PARK7/DJ1) (Q99497 whole entry, looked up, the tested form may be a part): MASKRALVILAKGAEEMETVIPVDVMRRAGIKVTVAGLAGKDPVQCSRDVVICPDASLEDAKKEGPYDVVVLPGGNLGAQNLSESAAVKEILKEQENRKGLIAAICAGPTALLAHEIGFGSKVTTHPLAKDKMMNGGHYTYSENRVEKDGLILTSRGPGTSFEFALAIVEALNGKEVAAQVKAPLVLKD
Turning to `O=C(CCCl)NC1CCCc2ccccc21` (centres unmarked), the Inhibition % was determined as 2.39%.
Regarding `COC(=O)c1ccc(Oc2ccc(C#N)nc2)cc1`, the Inhibition % stood at 6.29%.
In the case of `N#CC(=Cc1cccs1)C(N)=O`, the Inhibition % amounted to 10.8%.
With `Cc1ccc(C=CS(=O)(=O)NCC(=O)O)cc1`, the Inhibition % is 81.7%.
As to `C=CC(=O)N(C)CC(=O)N1c2ccccc2NC(=O)CC1C` (centres unmarked), the Inhibition % turned out to be 1.23%.
In the case of `C=CC(=O)N1CCCC(c2nn(C)cc2C(=O)O)C1` (centres unmarked), the Inhibition % is 0.724%.
Turning to `Cc1nn(C)c(Cl)c1C=CC(=O)N1CCNC(C)C1.Cl` (centres unmarked), the Inhibition % stood at 11%.
For `CC1=C(C)CN(c2nccnc2C#N)CC1` the value was 26%; for `Cc1csc(NS(=O)(=O)c2cccc(S(=O)(=O)F)c2)n1`, 83.9%; for `CCCc1cc(=O)[nH]c(S)n1`, 8.86%.
Regarding `NC(=O)c1ccc(NC(=O)CCl)cc1`, the Inhibition % is 35.3%.
`C=CC(=O)N1CCN(S(=O)(=O)CC)C[C@H]1C`: the Inhibition % is reported as 12.6%.
For `CCc1nn(C)cc1NS(=O)(=O)c1cccc(S(=O)(=O)F)c1`, the Inhibition % was 95.4%.
As to `CC1c2cccn2CCN1C(=O)n1ccnc1` (centres unmarked), the Inhibition % came to 22%.
In the case of `O=C(CCl)NC(=O)Nc1ccccc1F`, the Inhibition % is -2.13%.
With `C=CC(=O)NCc1cnn2ccccc12`, the Inhibition % is 19.8%.
The same measure for `O=C(CCl)NCCc1ccsc1`: 27.9%.
Regarding `CC1C(=O)Nc2ccc(C(=O)CCl)cc21` (centres unmarked), the Inhibition % was found to be 85.9%.
Turning to `C#Cc1ccc(S(=O)(=O)F)cc1`, the Inhibition % was found to be 14.4%.
`Cc1ccc(C(=O)O)cc1S(=O)(=O)F`: the Inhibition % is 99.4%.
`Cc1ccc(C)c(Sc2ccc(NC(=O)CCl)cc2)c1`: the Inhibition % is 37%.
For `CN(Cc1ccc(-c2ccc(Cl)cc2)o1)C(=O)CCl`, the Inhibition % is on record as 79.2%.
In the case of `COc1ccc(C(=O)CCl)cc1F`, the Inhibition % stood at 91.7%.
With `O=C(CCl)Nc1ccccc1C(=O)Nc1ccc(F)cc1`, the Inhibition % was 6.28%.
As for `CC(C)c1nc2c(n1C)CCN(c1cccnc1C#N)C2`, the Inhibition % was determined as 87%.
For `Cc1ccc(S(=O)(=O)F)cc1`, the Inhibition % is reported as 2.62%.
The same measure for `CN1CCC(CNc2ccc(C#N)nc2)CC1`: 1.29%.
For `O=C(CCl)N(Cc1ccccc1)c1ccccc1`, the Inhibition % worked out at 10.7%.
Consider `C=CC(=O)N1CCC2(CCOCC2)CC1`, for which the Inhibition % worked out at 5.66%.
In the case of `Cc1cc(NC(=O)CCl)ccc1Br`, the Inhibition % was 32.6%.
For `CCn1ncc(C(=O)CCl)n1` the value was 87.8%; for `CCn1c(N)c(C(=O)CCl)c(=O)[nH]c1=O`, 4.93%.
As for `COc1ccccc1-c1nnc(-c2ccc(S(=O)(=O)F)cc2)o1`, the Inhibition % is on record as 9.83%.
For `CC(C)N1CCC(NC(=O)CCl)CC1.Cl` the value was 2.57%.
As to `COc1ccccc1COCC1CO1` (centres unmarked), the Inhibition % was 4.72%.
As for `C=CC(=O)N1C[C@H](CC)CC[C@H]1C` (racemic), the Inhibition % came out at 10.5%.
On to `CN(C(=O)c1cc(C(N)=O)cs1)C1CC(C)(C)OC1=O` (centres unmarked), for which the Inhibition % came to 7.6%.
For `O=C(CCl)Nc1ccc(Br)cc1C(=O)O`, the Inhibition % is recorded as 46.1%.
On to `O=C(NC1CCN(C2CCOC2=O)CC1)c1cccs1` (centres unmarked), for which the Inhibition % is given as 7.52%.
Regarding `O=C(O)C1CC(O)CN1C(=O)C=Cc1ccc(F)cc1` (centres unmarked), the Inhibition % was found to be 2.28%.
The same measure for `O=C(O)C=CC(=O)Nc1ccc(F)cc1`: 7.34%; for `N#Cc1ccc2cc(N)ccc2n1`: 101%; for `CN(C(=O)CCl)c1ccc([N+](=O)[O-])cc1`: 93.5%.
For the compound `N#Cc1cccnc1S`, the Inhibition % was found to be 11.9%.
As to `C=CC(=O)N1CCC(NC(C)=O)(c2nc(C)cs2)C1` (centres unmarked), the Inhibition % was determined as 5.8%.
In the case of `CC1(C)OB(c2cccc(OC(F)F)c2)OC1(C)C`, the Inhibition % worked out at 3.49%.
For `C=CC(=O)Nc1cccc(NC(C)=O)n1` the value was -0.654%; for `N#Cc1ccc(N2CCOC(c3cccs3)C2)cn1` (centres unmarked), 4.98%; for `O=C(CCCl)Nc1cccc(S(=O)(=O)N2CCCC2)c1`, 4.27%.
For `C=CC(=O)Nc1cccc(C(F)(F)F)c1`, the Inhibition % amounted to 9.31%.
As to `O=C1OCCC1N1CCN(c2nccs2)CC1` (centres unmarked), the Inhibition % was 2.57%.
`O=C(CCl)Nc1cc(F)cc(F)c1`: the Inhibition % is recorded as 14.6%.
Turning to `O=C(CCl)Nc1cc(Cl)cc(Cl)c1`, the Inhibition % is 9.47%.
With `O=C1CC2(CCCC2)N1`, the Inhibition % was 4.3%.
For `N#CC(=Cc1ccc(CSC(F)F)o1)C(N)=O` the value was 16.4%; for `CC(CC#N)Sc1ccccc1NC(=O)CCl` (centres unmarked), 10.5%; for `O=S(=O)(c1cc(Cl)ccc1Cl)n1ccnc1`, 7.81%.
Consider `CCc1cccc(NC(=O)CCl)c1`, for which the Inhibition % was determined as 14.1%.
In the case of `CC1CC1C(=O)N1CCCC(CS(=O)(=O)F)C1` (centres unmarked), the Inhibition % is 71.5%.
For `CN(CC12CC3CC(CC(C3)C1)C2)C(=O)CCl`, the Inhibition % stood at 9.71%.
Regarding `O=C(CCl)N1CCN(c2ccc([N+](=O)[O-])cc2)CC1`, the Inhibition % is listed as 7.53%.
The same measure for `N#Cc1ccc2[nH]ccc2n1`: 18.7%.
For `O=C(CCl)NCc1cccc(Oc2ccccc2)c1` the value was 22.5%; for `C=CC(=O)N1CC(=O)NC2CCCCC21` (centres unmarked), 24.2%; for `C=CC(=O)NC1COc2c(C)cccc2C1` (centres unmarked), 10.9%.
The same measure for `Cc1cc(C(=O)CCl)c(C)n1Cc1ccco1`: 54.9%.
For the compound `O=C(O)[C@H]1CCCN1C(=O)C=Cc1ccccc1F`, the Inhibition % is listed as 8.2%.
For `N#Cc1cccc(S(=O)(=O)F)c1`, the Inhibition % was 97.3%.
As for `Cc1ccc(N)cc1B1OC(C)(C)C(C)(C)O1`, the Inhibition % was found to be 14.1%.
With `CS(=O)(=O)NC1CCCN(C(=O)C=Cc2cccnc2)C1` (centres unmarked), the Inhibition % is 5.3%.
Consider `CC1CC1C(=O)N1CCC(CS(=O)(=O)F)CC1` (centres unmarked), for which the Inhibition % is reported as 25.9%.
The same measure for `N#Cc1ccnc(C(=O)O)c1`: 1.71%.
As to `Cl.O=C(CCl)c1csc(N2CCCCC2)n1`, the Inhibition % is 2.02%.
Turning to `Cc1cc(C(=O)CCl)c(C)n1-c1ccc2c(c1)OCCO2`, the Inhibition % was 63.9%.
For `Cn1nccc1C(=O)CCl` the value was 15.4%; for `O=C(c1cc(F)cc(F)c1)N1CCCCC1C1OCCO1` (centres unmarked), 3.28%.
For the compound `C=CC(=O)N1CCN(C(=O)c2cccc(Cl)c2)CC1`, the Inhibition % was 4.01%.
As to `C=CC(=O)N1CCOC(C)(C(F)F)C1` (centres unmarked), the Inhibition % came out at 7.7%.
Turning to `Cn1c(S)nc2ccccc2c1=O`, the Inhibition % is given as 3.7%.
Take `C=CC(=O)N1CCC(c2nccn2C)C1` (centres unmarked): the Inhibition % was found to be 5.02%.
In the case of `CN(C#N)Cc1ccccc1`, the Inhibition % is reported as 62.8%.
Turning to `CC(C)(C)C(=O)NNS(=O)(=O)c1cccc(S(=O)(=O)F)c1`, the Inhibition % stood at 97.2%.
As for `CC1(C)[C@@H](Nc2cnc(C#N)cn2)[C@@H]1c1ccccc1` (racemic), the Inhibition % was 10.2%.

Source of the values: publication PMC9574860, “Chemical Toolkit for PARK7: Potent, Selective, and High-Throughput” (Journal of Medicinal Chemistry, 2022).
